Consider 40 compounds from PubChem BioAssay (NCI).

This is part of a sample that, as a whole, favours compounds with a hit. Of some 83,000 tested, about 20% had one in any assay.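 Percent growth is the endpoint: 0 to 100 indicates growth inhibition (40 means 60% inhibition), 0 means no net growth, and negative values indicate cell death.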 The source made the active and inactive calls.

The subject of the assay is EKVX NSCLC. Kind of assay: NCI-60 one-dose screen, 48 h (100 = growth as untreated, 0 = no growth, -100 = all killed). The settings on record: 10 µM unless noted. As to the method: Growth inhibition of the EKVX human Non-Small Cell Lung tumor cell line is measured as a screen for anti-cancer activity. Cells are grown in 96 well plates and exposed to the test compound for 48 hours. Compounds are tested at a single concentration, which is 10^-5 M for most compounds. The reported endpoint is percent growth (GI% or GIPRCNT), where numbers from 0 - 100% represent growth inhibition, and numbers from -100% - 0 represent cell death. For example, a value of 40 represents 60% growth inhibition. A value of 0 means no net growth occurred over the course of the experiment. A value of -40 indicates 40% of cells at the beginning of the experiment died by the end of the experiment. A value of -100 means all cells are dead at the end of the experiment.
NCI-60 Human Tumor Cell Lines Screen was performed using the standard one-dose NCI protocol, which is described in more detail at https://dtp.cancer.gov/discovery_development/nci-60/default.htm.
Compounds with GIPRCNT values below 10 were considered active. Activity score was based on GIPRCNT using the following formula: […]
Score is 0 for GIPRCNT values of 100 or above, 50 for GIPRCNT values of 0, and 100 for GIPRCNT values of -100.
With `CCCCn1c(-c2cccc(OC)c2)nc2cc(OC)c(OC)cc2c1=O`, the growth is 70.8% (inactive).

Take `CCN(CC)CCNCC(O)Cc1ccc(OC)cc1` (stereo not given): the growth is 105% (inactive).

Regarding `CCOC(=O)c1noc2c1CCc1c-2cn(Cc2ccc(OC)cc2)c1-c1cc(OC)c(OC)c(OC)c1`, the growth was 48.6% (inactive).

Consider `C/C(=N\N=C1/SCC(=O)N1c1ccccc1)c1ccco1`, for which the growth is 105% (inactive).

`N#CC(C#N)=C(C#N)c1c[nH]c2ccccc12`: the growth was 73% (inactive).

For `CC(/C=C/C=C(\C)[C@H](O)[C@H](C)C(=O)O[C@H]1C[C@H](C)C=C2C=C[C@@]3(C)O[C@@H](O)CC(=O)[C@]3(C)[C@H]21)=C\C=C\C(=O)O`, the growth is -0.933% (active).

In the case of `COc1ccc(-c2nnc(SCC(=O)Nc3ccc(C(=O)/C=C/c4ccc(Cl)cc4)cc3)o2)cc1OC`, the growth was 80.2% (inactive).

`CC(C)(C)OC(=O)N1CC(Cn2cc(C(F)(F)F)c3c(Cl)ncnc32)C1`: the growth was 50.3% (inactive).

On to `ClC1c2ccccc2CCc2ccccc21`, for which the growth was 94% (inactive).

With `CN(C)CC/C=C1\c2ccccc2Sc2ccc(Cl)cc21`, the growth was 78.6% (inactive).

In the case of `CC(=O)N1N=C(CCC(=O)c2nc3ccc([N+](=O)[O-])cc3[nH]2)OC1c1ccc(O)cc1` (stereo not given), the growth is 92.5% (inactive).

With `O=S(=O)(CCN1CCOCC1)Nc1cncc(-c2ccc3ncnc(Nc4ccc(F)c(Cl)c4)c3c2)c1`, the growth was 44.7% (inactive).

Consider `CC(C)(C)NCC(O)COc1c(Br)c(Br)c(Br)c2c1OC(C)(C)C2` (stereo not given), for which the growth is 50.1% (inactive).

Regarding `O=C(N/N=C/c1ccccc1O)c1ccccc1O`, the growth is 37.5% (inactive).

Consider `CCCC(=O)Oc1ccc(/C(=C(\C)c2ccc(OC)cc2)c2ccc(OCCN3CCCCC3)cc2)cc1`, for which the growth is 89.1% (inactive).

For `CC1=C2C(=C[C@@](C)(CO)[C@@H]2OC(=O)N(C)CCN(C)C(=O)OC(C)(C)C)C(=O)[C@](C)(O)C12CC2`, the growth is 78.5% (inactive).

Turning to `O=C(O)c1ccc(-n2cc(/C=N/Nc3ccccc3F)c(-c3ccc(O)cc3)n2)cc1`, the growth was 69.9% (inactive).

As to `CC[C@@]1(O)C(=O)OCc2c1cc1n(c2=O)Cc2c-1nc1ccccc1c2/C=N/OC(C)(C)C`, the growth was 17% (inactive).

As for `CCCCC(=O)Nc1nc2ccc(SCCC)cc2s1`, the growth was 59.7% (inactive).

In the case of `COc1ccc(-c2nnc(SCC(=O)N3CCN(c4cc5c(cc4F)c(=O)c(C(=O)O)cn5C4CC4)CC3)o2)cc1OC`, the growth is 102% (inactive).

As for `C=C1C(=O)O[C@H]2[C@H]1CC/C(COC(=O)c1cccc3ccccc13)=C\CC[C@@]1(C)O[C@@H]21`, the growth was -81.9% (active).

Consider `O=c1c2ccccc2sc2c(N3CCCC3)nc3ccccc3c12`, for which the growth is 103% (inactive).

Regarding `CCCCCCCC(=O)SCC/C=C/[C@@H]1CC(=O)NCc2nc(cs2)C2=N[C@@](C)(CS2)C(=O)N[C@@H](C(C)C)C(=O)N1`, the growth was 32.8% (inactive).

Consider `CN1CCN(C(=O)/C=C/c2ccc([N+](=O)[O-])o2)CC1`, for which the growth is 132% (inactive).

On to `CCc1cccc(-c2ccccc2)c1`, for which the growth was 102% (inactive).

Turning to `COc1ccc2c(c1)O/C(=C/c1ccc(OCC(=O)Nc3ccc(S(N)(=O)=O)cc3)cc1)C2=O`, the growth was 97.5% (inactive).

As for `O=[N+]([O-])c1cccc2cc(S(=O)(=O)O)ccc12`, the growth is 96.2% (inactive).

Consider `Cc1c(C(C)(C)C)cc(C(C)(C)C)c2c1CN(C)CO2`, for which the growth was 105% (inactive).

Consider `COC(=O)c1oc2c(C(=O)/C=C/c3ccc(OC)cc3)c(OCCN3CCOCC3)ccc2c1C`, for which the growth was 9.46% (active).

As for `COc1cc2c(cc1OCCCCC(=O)Nc1ccc(-c3nc4ccccc4s3)cc1)N=C[C@@H]1CCCN1C2=O`, the growth is 2.66% (active).

On to `Nc1ncnc2c1c(-c1ccc(Oc3ccccc3)cc1)nn2C[C@H]1SSC[C@@H]1O`, for which the growth was 25.3% (inactive).

On to `Nc1nccc(=S)[nH]1`, for which the growth is 101% (inactive).

As to `CC(C)Cn1cnc2c3ccccc3nc(NCn3nc(-c4cc(Cl)cc(Cl)c4Cl)oc3=S)c21`, the growth was 89.1% (inactive).

Regarding `C=C1C(=O)O[C@H]2[C@H]1CC/C(COC(=O)c1ccc(Br)cc1)=C\CC[C@@]1(C)O[C@@H]21`, the growth is -41.3% (active).

Consider `CC1(C)N=C(N)N=C(N)N1c1ccc(F)c(C(F)(F)F)c1`, for which the growth was 65.2% (inactive).

In the case of `COC(=O)CCCNS(=O)(=O)c1cc(C(=O)Nc2ccc(NC(=O)c3cc(S(=O)(=O)NCCCC(=O)OC)c(O)c(O)c3O)cc2)c(O)c(O)c1O`, the growth is 84.3% (inactive).

`CCOC(=O)c1noc2c1CCc1cn(Cc3cc(OC)cc(OC)c3)cc1-2`: the growth is 98.1% (inactive).

As to `CC(C)CNCC(O)COc1ccc(C(C)(C)c2ccc(OCC(O)CNCC(C)C)cc2)cc1` (stereo not given), the growth was 69.4% (inactive).

Turning to `Clc1ccc(OCc2nc(-c3ccccc3)n[nH]2)c(Cl)c1`, the growth is 93.8% (inactive).

Consider `COc1ccc(-c2nnc(NC(=O)CN3CCN(c4cc5c(cc4F)c(=O)c(C(=O)O)cn5C4CC4)CC3)s2)cc1OC`, for which the growth was 108% (inactive).
